Our source for the growth inhibition values is PubChem BioAssay (NCI).

This is part of a sample that, as a whole, favours compounds with a hit. Of some 79,000 tested, about 15% had one in any assay. The source made the active and inactive calls. Cut-off read from the data, not from the text of the source: active = growth inhibition above about 70%; inactive = the rest.

The experiment is described as follows: NCI Yeast Anticancer Drug Screen. Data for the rad50 strain (AID 155).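 Note: 0% = growth of vehicle-only cultures of the same strain.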 To be noted: S. cerevisiae rad50 strain growth inhibition; at 50.0 µM; active compounds read high. The method, boiled down: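 Compounds were tested on a yeast strain with an engineered DNA damage repair alteration; the reported value is growth inhibition normalised to vehicle treatment.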
Consider `O=C(N/N=C1\C(=O)N(c2nccs2)C(=O)C(=O)C1c1nc2ccccc2s1)c1ccccc1O` (configuration not stated), for which the growth inhibition is 23.1% (inactive). As for `CCc1nc2c([nH]1)c(=O)n(C)c(=O)n2C`, the growth inhibition was 35% (inactive). In the case of `O=c1[nH]c2cc([N+](=O)[O-])ccc2nc1/C(=N\Nc1ccccc1)C(O)c1ccc2c(c1)OCO2` (configuration not stated), the growth inhibition was 26.5% (inactive). For the molecule `CCN1CCC(O)(C(C(=O)O)c2ccccc2)CC1` (configuration not stated), the growth inhibition was 3.45% (inactive). Next, `[Cl][Co][Cl].[NH-]CCC[NH-].[NH-]CCC[NH-]`: 1.5% (inactive); `O=C(Nc1ccc([N+](=O)[O-])cc1Cl)OCCc1ccccn1`: 3.25% (inactive). With `O=C(O)c1cc2oc3ccccc3c2cc1O`, the growth inhibition was 2.4% (inactive). Take `CC(=O)N/C(=C/c1ccccc1)C(=O)NC(C)(C)C`: the growth inhibition was -13.1% (inactive).

In the case of `COC(=O)C1=C(C)NC(C)=C(C(=O)OC)C1c1ccc(NC(C)=O)cc1`, the growth inhibition was 4.7% (inactive). Turning to `c1ccc(C2CN3CCSC3=N2)cc1` (configuration not stated), the growth inhibition was -30.4% (inactive). With `CC(C)(C)OC(=O)c1cccc(C(=O)OC(C)(C)C)c1`, the growth inhibition was 0.6% (inactive). In the case of `O/N=C1/CC2CCCCC2CC1(O)c1ccccc1` (configuration not stated), the growth inhibition is 17.3% (inactive). `CC(=O)CC(=O)C1CCC(C(=O)CC(C)=O)CC1` (configuration not stated): the growth inhibition is -3.7% (inactive). On to `Cc1cccc([Si](c2ccccc2)(c2ccccc2)c2ccccc2)c1`, for which the growth inhibition is -3.7% (inactive). As for `CC(=O)NC(CCC(=O)C=[N+]=N)C(=O)O` (configuration not stated), the growth inhibition was 18.4% (inactive).

As to `O=c1[nH]nnc2ccccc12`, the growth inhibition was 2.85% (inactive). With `O=C(O)C(Nc1ccc(Cc2ccc(NC(C(=O)O)c3ccccc3)cc2)cc1)c1ccccc1` (configuration not stated), the growth inhibition is 94% (active).
